Active and inactive are the calls of the source. Rule as the data show it, unless noted: active = activity above about 50%; inactive = the rest.
How the values were obtained:
[1] = inhibition of Brca1/Bard1 split-luciferase complementation, confirmation, counter-screen for Mdm2/MdmX interaction inhibitor project, luminescence, single concentration (AID 504668; call rule not given here); conditions: Brca1/Bard1 bimolecular luciferase complementation counterscreen, at 8 µM, stronger effect = higher value
[2] = biological target: Tumor necrosis factor receptor superfamily member 10B (Homo sapiens) (UniProt O14763); experiment: caspase-8 TRAIL sensitization, hit retest, confirmation, cell-based, NB7+caspase-8, with/without TRAIL, luminescence panel (AID 651596); conditions: NB7 neuroblastoma + caspase-8, TRAIL sensitization, luminescence viability, with TRAIL, mean of runs, at 10 µM, stronger effect = higher value
[3] = as above; conditions: NB7 neuroblastoma + caspase-8, without TRAIL, luminescence viability, without TRAIL, mean of runs, at 10 µM

Tumor necrosis factor receptor superfamily member 10B (Homo sapiens), sequence (O14763 whole entry, looked up): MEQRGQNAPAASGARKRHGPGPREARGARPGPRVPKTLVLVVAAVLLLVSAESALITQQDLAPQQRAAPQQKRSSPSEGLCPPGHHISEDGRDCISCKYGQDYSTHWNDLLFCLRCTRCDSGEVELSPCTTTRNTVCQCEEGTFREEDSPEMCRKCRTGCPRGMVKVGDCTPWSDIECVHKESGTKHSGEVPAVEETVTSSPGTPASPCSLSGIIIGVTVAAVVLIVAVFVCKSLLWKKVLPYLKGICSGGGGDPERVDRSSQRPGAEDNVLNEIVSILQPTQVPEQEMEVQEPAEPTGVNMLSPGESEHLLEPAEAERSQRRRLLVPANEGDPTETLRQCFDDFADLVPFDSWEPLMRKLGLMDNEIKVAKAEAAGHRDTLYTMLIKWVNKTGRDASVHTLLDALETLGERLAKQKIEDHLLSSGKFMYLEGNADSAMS

Compound	inhibition [1]	activity [2] [%]	activity [3] [%]
O=C(CCl)N(C/C=C/c1ccccc1)c1ccc2c(c1)OCCO2	26.4% (active)	97.8	94
COC(=O)C1=C(C)N(Cc2ccccc2)C(=NCC(C)C)N[C@H]1c1cccc(C(F)(F)F)c1	26.2% (active)	25.1	6.62
NC(=O)c1oc2ccccc2c1NC(=O)c1ccc([N+](=O)[O-])o1	31.8% (active)	69.1	96.5
C(=N\Nc1nncc2ccccc12)/c1ccccn1	29.9% (active)	78.7	80.2
O=C(Nc1ccc(OCC(F)(F)C(F)F)c(C(F)(F)F)c1)c1ccccc1O	28.2% (active)	67.8	68
CC(C)(C)c1ccc(C(=O)O/N=C(\N)c2ccccc2)cc1	23.3% (active)	99.4	99.6
O=C(C[C@@H]1C/C=C/CC[C@H](Cc2ccc(F)cc2)C(=O)OC[C@@H](Cc2ccccc2)NC1=O)N[C@H](CO)Cc1ccccc1	29.8% (active)	87.7	95.8
Cn1c(=NC(=O)CCl)sc2ccccc21	28.7% (active)	99.5	98.7
CC1CCc2c(sc3nc(C(C)(C)C)nc(N4CCN(C(=O)CCl)CC4)c23)C1 (stereo not drawn)	34.8% (active)	98.8	99.2
O=C(Nc1ccc2c(c1)OCCO2)c1cccc2nc3ccccc3nc12	27.6% (active)	59.7	77.5
COC(=O)Cc1ccc(NC(=O)c2ccc(C(C)(C)C)cc2)cc1	28.9% (active)	76.2	77.3
Cn1ncc2c(O/N=C(\N)c3ccc(C(F)(F)F)cc3)ncnc21	24.2% (active)	98.8	98.8
CC(NC(=O)Nc1nnc(C(F)(F)F)s1)(C(F)(F)F)C(F)(F)F	32.9% (active)	43.9	43.1
Cc1ccc(C)c(C(=O)Cn2ncc(Cl)c(Cl)c2=O)c1	31.7% (active)	99.7	99.3
O=C(Nc1ccc(OCC(F)(F)C(F)F)c(C(F)(F)F)c1)c1ccc(Cl)cc1	34% (active)	87.3	65.7
CCCCn1c(CCl)nc2cc(S(=O)(=O)N3CCOCC3)ccc21	30.4% (active)	92.6	76.2
